Potency and affinity values are given separately. The source made the active and inactive calls. Entries that show only a call come without a potency. No rule for the calls is given here.

This test in a line: HeLa cell cytotoxicity, dose response, cytotoxicity control, 24 h, plate reader, dry powder (AID 686928). As to conditions: series mostly up to 80 µM.

As for `O=c1nc(Cc2ccccc2)n(-c2cccc(Cl)c2)c2ccccc12`, the outcome was inactive.

`O=C(Cc1ccc(-c2ccccc2)cc1)NC1COC1`: the outcome was inactive.

As for `O=C(Nc1nnc(-c2cccc(Cl)c2)o1)C1CCCCC1`, the compound was classed as inactive.

With `CN(C)/C=N/c1nnc(-c2ccc3c(c2)OCCO3)o1`, the compound was called inactive.

`O=C(Nc1nnc(-c2ccc3c(c2)OCCO3)o1)C1CCCCC1`: the result was inactive.

Regarding `O=c1ncn(-c2cccc(F)c2)c2ccccc12`, the compound was called inactive.

For `O=C(Cc1ccc(-c2ccccc2)cc1)NC1CNC1`, the compound was classed as inactive.

For `COC(=O)c1ccccc1Nc1cccc(Cl)c1`, the call was inactive.

In the case of `O=C(CC1CCCCC1)Nc1nnc(-c2cccnc2)o1`, the result was inactive.

Take `NC(=O)c1ccccc1Nc1ccccc1`: the call was inactive.

For the compound `Cc1cc(F)c2cc3c(NC(=O)c4ccco4)nn(C)c3nc2c1`, the compound was classed as inactive.

In the case of `Cn1nc(NC(=O)c2ccco2)c2ccccc21`, the compound was called inactive.

As to `CN1CCC(C(=O)Nc2nnc(-c3ccc4c(c3)OCCO4)o2)CC1`, the compound was classed as inactive.

As for `COc1ccc2c(=O)ncn(-c3cccc(Cl)c3)c2c1`, the outcome was inactive.

Regarding `Cn1cnc(=O)c2ccccc21`, the call was inactive.

As to `COc1cccc(-n2cnc(=O)c3ccccc32)c1`, the call was inactive.

For the compound `O=c1ncn(Cc2ccc(Cl)cc2)c2ccccc12`, the outcome was inactive.

As to `O=c1ncn(-c2ccc(F)c(Cl)c2)c2ccccc12`, the compound was called inactive.

Turning to `Cn1nc(NC(=O)c2ccco2)c2cccnc21`, the outcome was inactive.

With `CCc1ccc2cc3c(NC(=O)c4ccco4)nn(C)c3nc2c1`, the compound was called inactive.

As to `O=c1ncn(-c2cc(Cl)cc(Cl)c2)c2ccccc12`, the compound was classed as inactive.

Take `COc1ccc(S(=O)(=O)Nc2nnc(-c3ccc4c(c3)OCCO4)o2)cc1`: the compound was called inactive.

As for `O=C(CSc1nc2c(c(=O)[nH]1)CCCC2)NC1CCCCC1`, the outcome was inactive.

Regarding `Cc1ccc2cc3c(NC(=O)Cc4ccco4)nn(C)c3nc2c1`, the compound was classed as inactive.

As for `Cc1ccc2cc3c(NC(=O)c4ccc(C)o4)nn(C)c3nc2c1`, the result was inactive.

As for `Cc1ccc2cc3c(NC(=O)C4CCCC4)nn(C)c3nc2c1`, the compound was classed as inactive.

For `COc1ccc(-c2nnc(NC(=O)C3CCCCC3)o2)cc1`, the compound was classed as inactive.

In the case of `Cn1ccc(NC(=O)c2ccco2)n1`, the call was inactive.

As for `c1ccc(CNc2nnc(-c3ccc4c(c3)OCCO4)o2)cc1`, the result was inactive.

Take `O=C(Nc1nnc(-c2ccncc2)o1)C1CCC1`: the outcome was inactive.

`O=C(CC1CCCCC1)Nc1nnc(-c2ccc3c(c2)CCCC3)o1`: the compound was classed as inactive.

Consider `O=C(Nc1nnc(-c2ccc3c(c2)OCCO3)o1)C1CC1`, for which the result was inactive.

As to `O=C(Nc1nnc(-c2ccc3c(c2)OCCO3)o1)C1CCCC1`, the compound was classed as inactive.

In the case of `Cn1nc(NC(=O)c2ccco2)c2cc3ccccc3nc21`, the outcome was inactive.

As to `CCn1nnnc1/N=C/c1ccc(N2CCCCC2)cc1`, the result was inactive.

With `O=C(Cc1ccc(-c2ccccc2)cc1)NC1CCC1`, the outcome was inactive.

With `Cc1nc(=O)c2ccccc2n1-c1cccc(Cl)c1`, the compound was called inactive.

Turning to `O=C(Nc1nnc(-c2ccc3c(c2)OCCO3)o1)C1CCC1`, the outcome was inactive.

`O=C(Nc1nnc(-c2cccnc2)o1)C1CCC1`: the call was inactive.

Turning to `O=c1ncn(-c2ccc(Cl)cc2)c2ccccc12`, the outcome was inactive.

`Cc1ccc2cc3c(NC(=O)c4ccccn4)nn(C)c3nc2c1`: the compound was called inactive.

Consider `Cn1nc(NC(=O)c2ccco2)c2cc3ccc(C(C)(C)C)cc3nc21`, for which the result was inactive.

For `O=c1ncn(-c2ccccc2Cl)c2ccccc12`, the outcome was inactive.

On to `O=C(Nc1nnc(-c2cccnc2)o1)C1CCCCC1`, for which the compound was classed as inactive.

Turning to `O=c1nc(-c2ccccc2)n(-c2cccc(Cl)c2)c2ccccc12`, the result was inactive.

With `O=C(Nc1nnc(-c2ccc3c(c2)CCCC3)o1)C1CCC1`, the call was inactive.

With `NC(=O)c1ccccc1Nc1cccc(Cl)c1`, the compound was called inactive.

Consider `Cc1ccc2cc3c(NC(=O)c4cccs4)nn(C)c3nc2c1`, for which the result was inactive.

On to `CCC(C)(C)C(=O)Nc1nnc(-c2ccc3c(c2)OCCO3)o1`, for which the outcome was inactive.

Regarding `CCn1nnnc1NCc1ccc(C(C)C)cc1`, the result was inactive.

Turning to `O=c1[nH]cnc2ccccc12`, the call was inactive.

On to `C(=N\c1nnc(-c2ccc3c(c2)OCCO3)o1)/c1ccccc1`, for which the outcome was inactive.

In the case of `O=S(=O)(Nc1nnc(-c2ccc3c(c2)OCCO3)o1)c1ccc(Cl)cc1`, the compound was called inactive.

As to `Cc1ccc2c(c1)c(=O)ncn2-c1cccc(Cl)c1`, the call was inactive.

For `COc1ccccc1-c1nnc(NC(=O)C2CCCCC2)o1`, the compound was classed as inactive.

Consider `COc1cccc(-c2nnc(NC(=O)C3CCCCC3)o2)c1`, for which the compound was classed as inactive.

With `O=C1C(=O)N(Cc2ccccc2Cl)c2ccccc21`, the compound was called inactive.

As to `COc1ccc2cc3c(NC(=O)c4ccco4)nn(C)c3nc2c1`, the outcome was inactive.

For the compound `O=C(Nc1nnc(-c2ccccc2Cl)o1)C1CCCCC1`, the result was inactive.

(Values after PubChem BioAssay AID686928 (Broad Institute, 2013).)
